# Data taken from PubChem BioAssay (NCI).
# This is part of a sample that, as a whole, favours compounds with a hit. Of some 83,000 tested, about 20% had one in any assay.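 Activity criterion: percent growth below 10, measured after cells in 96-well plates were exposed to a single compound concentration for 48 hours.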 Unmarked numbers belong to inactive results. Activity calls are given as the source filed them.
# Test system: HL-60(TB) leukemia
# Test: NCI-60 one-dose screen, 48 h (100 = growth as untreated, 0 = no growth, -100 = all killed)
# Details: 10 µM unless noted
row,Structure (SMILES),growth
1,NS(=O)(=O)c1ccc(CCn2c(SCC(=O)N/N=C/c3ccccc3O)nc3ccccc3c2=O)cc1,-25.5% (active)
2,Cc1n(Cc2ccc3ccccc3c2)c(Cl)c(Cl)[n+]1Cc1ccc2ccccc2c1,-34.6% (active)
3,COc1ccc(-c2c3c(nn2-c2ccc(N)cc2)CCc2cnoc2-3)cc1OC,93.1%
4,O=C(Nc1ccc(I)cc1F)c1cc(F)ccc1O,-30.7% (active)
5,O=C(/C=C/c1cccnc1)/C=C/c1cccnc1,-43.4% (active)
6,CCc1nnc(NC(=O)c2ccoc2COc2ccccc2)s1,19.3%
7,O=C(CCCSc1nc(-c2ccccc2)cc(-c2ccccc2)n1)NO,-26.2% (active)
8,CN=C(NC)N/N=C(C)\C=N\NC(=NC)NC,99%
9,NC(CCCC(N)C(=O)c1ccccc1)C(=O)O (configuration not stated),94.3%
10,Cc1cc2nc(CS)[nH]c2cc1C,80.1%
11,COc1ccc2c(c1)Oc1nc(N)c(C#N)c(N)c1C2Sc1ccc(O)cc1 (configuration not stated),9.8% (active)
12,O=C(O)c1cc2ccccc2cc1Nc1ccccc1,93.3%
13,COc1cc(-c2cc(-c3ccc(Nc4ncnc5cc(Cl)ccc45)cc3)nc(N3CCCCC3)n2)cc(OC)c1OC,91.6%
14,O=C(/C=C/c1ccc(Br)cc1)c1ccccc1,81.5%
15,CCOC(=O)/C(C#N)=C/c1cccc(C)c1,86.4%
16,COc1cccc(-c2nc3occn3c2-c2ccnc(NCCCNS(=O)(=O)c3ccc(C(F)(F)F)cc3)n2)c1,116%
17,Clc1nc(Cl)c2ncn(CC3(Cn4cnc5c(Cl)nc(Cl)nc54)COC3)c2n1,-75.5% (active)
